# TrxR1 inh: inhibitors of rat thioredoxin reductase 1; O89049; recombinant rTrxR1, NADPH fluorescence consumption, selenite substrate; 390,000 tested, 1% active; Potency, µM (doses to about 114 µM), without a hit: at the highest dose activity change, negative = inhibition, actives largely listed as inhibitors; also: % is scaled to controls: 0 for no effect and ±100 for the full control effect; nearly all actives have a fitted effect of over 65% in size
#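 Rat TrxR1 (90 nM in the dispensed reagent) was pre-reduced with 400 uM NADPH for 5 min at room temperature, then incubated with compound for 15 min. After 400 uM selenite was added, NADPH fluorescence (Ex 340/Em 450 nm) was followed for 8 min.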
# Mito fusion act: blocks mitochondrial division or promotes mitochondrial fusion. 320,000 tested, 0.23% active. S. cerevisiae fusion-defective mutant growth rescue, CellTiterGlo 48 h. AID 485298. Potency, µM (doses to about 46.1 µM), for the others: at the top dose growth rescue (activation), usual class: activators; also: % of control where 0% means no effect; nearly all actives have a fitted effect of over 45% in size
#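 Growth-rescue viability read-out: after 48 h at the non-permissive 37C in glycerol/ethanol YPEG, yeast mitochondrial fusion mutants are measured by CellTiterGlo luminescence; compounds (23 nl pinned per well) restoring growth score as division inhibitors or fusion activators.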
# TrxR1 substrate: is turned over as a substrate by rat TrxR1 | purified TrxR1 substrate turnover, NADPH consumption readout | O89049 | Potency, µM (top dose mostly 114 µM), for inactives: at the top dose activity change, negative = substrate turnover | 390,000 tested, 0.01% active; also: % is scaled to controls: 0 for no effect and ±100 for the full control effect; nearly all actives have a fitted effect of over 50% in size
#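 Rat TrxR1, dispensed at 90 nM, was prereduced with 400 uM NADPH (final) for 5 min at ~22 deg C, then incubated with compound 15 min before 400 uM selenite. A first-read NADPH fluorescence drop versus no-compound background flagged substrates.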
# A549 viability: counter-screen for Nrf2 inhibitors: cytotoxicity in A549 cells | A549 ARE-Fluc cells, CellTiter-Fluor viability, 18-24 h | Potency, µM (doses to about 46 µM), for the others: top-dose activity change, negative = cytotoxicity, actives largely listed as inhibitors | 390,000 tested, 0.16% active | AID 504648; also: % is scaled to controls: 0 for no effect and ±100 for the full control effect
#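 A549 ARE_Fluc cells in 5% FBS OPTI-MEM were exposed to compounds in concentration-response for 18-24 h at 37 deg C. Viability was read by CellTiter-Fluor fluorescence (Ex 405/Em 525) after 30 min, before the luciferase read.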
# mIDH1 inhibitor: blocks human mutant IDH1 R132H enzyme; 390,000 tested, 0.093% active; O75874; IDH1-R132H enzyme, NADPH consumption, diaphorase/resazurin fluorescence; AID 602179; Potency, µM (doses to about 76.6 µM), inactives show at the top dose activity change, negative = inhibition, hits mostly inhibitors; also: % is scaled to controls: 0 for no effect and ±100 for the full control effect; nearly all actives have a fitted effect of over 65% in size
# Target sequence (O75874 whole entry R132H, stated change not applied): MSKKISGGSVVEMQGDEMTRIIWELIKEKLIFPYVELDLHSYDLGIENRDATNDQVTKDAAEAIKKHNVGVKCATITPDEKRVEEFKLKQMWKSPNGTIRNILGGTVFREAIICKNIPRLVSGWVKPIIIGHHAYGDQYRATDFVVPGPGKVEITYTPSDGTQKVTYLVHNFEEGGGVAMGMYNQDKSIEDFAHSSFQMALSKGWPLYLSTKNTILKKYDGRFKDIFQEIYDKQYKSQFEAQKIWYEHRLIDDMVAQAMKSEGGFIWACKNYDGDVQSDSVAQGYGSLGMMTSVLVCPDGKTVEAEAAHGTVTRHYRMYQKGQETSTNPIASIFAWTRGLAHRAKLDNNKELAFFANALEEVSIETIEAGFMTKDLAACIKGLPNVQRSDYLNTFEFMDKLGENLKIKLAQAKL
#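 IDH1-R132H (0.5 ug/mL) preincubated 30 min with compound, then NADPH (0.016 mM) and alpha-KG (2 mM) added; 80 min at RT, pH 7.5. Remaining NADPH coupled via diaphorase/resazurin to fluorescence (540/590 nm); concentration-response curves normalized to no-enzyme control.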
# Nrf2 inh: Nrf2 pathway inhibition; 360,000 tested, 2.1% active; A549 ARE-Fluc reporter, luciferase luminescence, 18-24 h; AID 504444; Potency, µM (titrated, usually from 46 µM), for inactives: at the top dose activity change, negative = inhibition, most hits filed as inhibitors; also: % is scaled to controls: 0 for no effect and ±100 for the full control effect; nearly all actives have a fitted effect of over 60% in size
#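 Nrf2 function is reported as luminescence of an ARE-controlled luciferase in A549 cells. Compounds were tested at several concentrations, and a CellTiter-Fluor read on the same wells flagged cytotoxicity.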
# An asterisk follows results filed as active; ? = inconclusive; . = no result shown; [ ] = another dose, or the depositor's remark. This is a sample that favours compounds with a hit; in the whole collection about 3.1% have one here. Calls follow the shape of the dose curve; as a rule, active = well fitted curve in the direction sought with a large enough effect; inconclusive = small, poorly fitted or top-dose-only effect, or another doubt; inactive = no such curve, though single readings can be large; an effect the other way counts as inactive or inconclusive. Potency is read from the fitted curve at half-maximal effect.
SMILES,TrxR1 inh,Mito fusion act,TrxR1 substrate,A549 viability,mIDH1 inhibitor,Nrf2 inh
COc1ccc(/C(O)=C2/C(=O)C(=O)N(CCN3CCOCC3)C2c2ccccn2)cc1OC (centres undefined),44.7µM*,-4.7%,-10.8%,-5.1%,6.7%,17.4%
O=C(Nc1nc2ccccc2n1Cc1ccccc1)c1ccco1,16.9%[57.1 µM],9.2%,8.8%[57.1 µM],-13.8%,17.0%,16.4µM*
Cc1ccc(NC(=O)CSc2nnc(-c3ccccc3)n2C)cc1,1.0%,.,2.5%,.,.,.
Cc1cc(-c2nnc(SCC(=O)Nc3ccc(C(F)(F)F)cc3)n2C)no1,24.7%,-1.4%,0.9%,-14.3%,0.0%,23.1µM*
O=C(Nc1ccc(S(=O)(=O)N(Cc2ccccc2)c2ccccc2)cc1)c1ccccc1F,20.9%,.,-2.8%,0.3%,15.7%,5.7%
COc1ccc(-c2csc(NC(=O)CSCc3c(C)noc3C)n2)cc1OC,-0.5%,-2.6%,-7.1%,-7.9%,-1.7%,23.1µM*
CCCn1nnc(NCc2ccc(OCc3cccs3)c(OC)c2)n1,7.8%,-5.9%,3.0%,.,-0.3%,8.2µM*
O=c1c2ccccc2nc(COc2ccccc2)n1/N=C/c1c[nH]c2ccccc12,15.6%,0.6%,7.5%,-11.0%,0.0%,-1.1%
O=C(NCc1ccc(F)cc1)c1ccc(S(=O)(=O)Nc2cccc(C(F)(F)F)c2)cc1,-6.2%,-2.0%,-14.5%,-4.6%,-0.7%,23.1µM*
CN(CC(=O)Nc1cccc(S(=O)(=O)N2CCCC2)c1)CC(=O)Nc1ccc(F)c(F)c1F,8.0%,.,-5.4%,-23.9%,2.2%,?
Cc1cccc(-n2nnnc2SCC(=O)NCC2CCCO2)c1 (centres undefined),15.9%,17.8µM*,-3.8%,4.7%,-0.3%,5.7%
Brc1ccc(CSc2ncnc3nc[nH]c23)cc1,17.9%,12.6µM*,7.5%,0.4%,-0.1%,-5.9%
N#CC1=C(N)C(C#N)(C#N)C2(CCC3(CC2)OCCO3)C2CC3(CC=C12)OCCO3 (centres undefined),89.1µM*,1.0%,5.6%,?,-5.6%,-4.7%
Nc1nc2ccc(Oc3ccccc3)cc2s1,-24.8%,19.7%,-11.6%,-11.7%,4.6%,24.1%
COc1ccc(S(=O)(=O)NCCSc2nnnn2-c2ccccc2)cc1OC,21.5%,.,0.1%,4.1%,10.4%,?
c1ccc(CN2CCC(Nc3nc(-c4ccccc4)nc4ccccc34)CC2)cc1,-7.0%[57.1 µM],5.7%,-1.9%[57.1 µM],?,2.9%,?
O=C(CSc1nc2ccccc2nc1Cc1ccccc1)Nc1ccc2c(c1)OCO2,24.0%[57.1 µM],.,3.3%[57.1 µM],-5.6%,0.0%,.
Cc1cc(Cl)ccc1NC(=S)Nc1cccnc1,28.2µM*,-10.1%,-9.8%,?,0.3%,3.9%
CCOc1cc(/C=C2/C(=O)ON=C2C)ccc1OCc1ccccc1,?,1.9%,-2.7%,-3.8%,-10.0%,-7.4%
Clc1ccc(N2CCN(/N=C/c3cccnc3)CC2)cc1,11.5%,-12.8%,-0.2%,-7.0%,-6.5%,8.2µM*
CCC(NC(=O)CCl)c1ccc(C)cc1 (centres undefined),-34.0%[57.1 µM],-1.3%,4.4%[57.1 µM],?,-4.1%,23.1µM*
CC(=O)NC(c1ccco1)c1cc(Cl)c2ccc(N3CCCCC3)nc2c1O (centres undefined),.,11.6%,.,.,.,.
CCOc1ccc(C2/C(=C(\O)c3ccc4c(c3)OCCO4)C(=O)C(=O)N2CCCN2CCOCC2)cc1OC (centres undefined),50.1µM*,5.2%,1.5%,-5.0%,0.4%,6.2%
COc1cc(OC)c(NC(=O)C2CCN(S(=O)(=O)c3ccc4c(c3)oc(=O)n4C)CC2)cc1Cl,7.9%,.,-4.6%,0.0%,-1.6%,-6.8%
CCCS(=O)(=O)c1c(S(=O)(=O)CCC)c2c3ccccc3ccn2c1C(=O)OC,-2.5%,13.7%,24.7%,-7.5%,4.0%,?
SMILES,TrxR1 inh,Mito fusion act,TrxR1 substrate,A549 viability,mIDH1 inhibitor,Nrf2 inh
Cc1c(CCC(=O)O)c(=O)oc2c(C)c3occ(-c4ccc(Cl)cc4)c3cc12,5.0%[57.1 µM],20.4%,11.8%,-6.7%,-19.0%,?
CS(=O)(=O)c1ccc(C(=O)OCC(=O)NCc2cccs2)cc1[N+](=O)[O-],1.78µM*,.,9.6%[57.1 µM],?,-13.3%,?
Nc1nc(Nc2ccccc2)nc2c1ncn2[C@@H]1O[C@H](CO)[C@H](O)[C@H]1O,1.1%,.,.,.,.,.
CC(C)(C)OC(=O)N(c1cccc2cccnc12)S(=O)(=O)c1ccccc1Br,29.0%,.,4.4%[0.457 µM],-8.4%,.,?
CCOC(=O)c1[nH]c(=O)[nH]c1COC(=O)c1cc2ccccc2o1,3.16µM*,4.2%,0.7%,4.2%,-0.1%,1.0%
O=C(N/N=C/c1c[nH]c2ccccc12)c1cc(-c2ccc(-c3ccccc3)cc2)n[nH]1,8.9%,-0.5%,-3.9%[57.1 µM],18.4µM*,-2.0%,?
CCOc1cc(/C=C(\C#N)C(=O)Nc2ccccn2)ccc1O,25.1µM*,-2.7%,-1.0%,1.7%,3.7%,0.5%
CCn1c(C)nc2cc(C(=O)NN=C(C)c3ccc(C#N)cc3)ccc21,-0.7%,.,-4.8%,11.8%,0.0%,?
O=C(Cc1ccccc1)Nc1scc(-c2ccccc2)c1C(=O)N1CCOCC1,8.3%,0.3%,2.2%,3.4%,22.6%,10.7%
Cc1cc(=O)[nH]c2nnc(SCC(=O)Nc3ccc(F)cc3F)n12,10.7%[57.1 µM],.,-3.0%[57.1 µM],-14.2%,10.1%,.
O=c1oc2ccccc2c(N2CCCCC2)c1CN1CCCCC1,25.1µM*,5.5%,-0.3%,-1.2%,0.3%,8.9%
Cc1cc([N+](=O)[O-])ccc1NCc1cccc2ccccc12,10.4%,.,3.4%,?,9.5%,14.6µM*
CCNc1ccc(C(=O)Nc2ccc3nc(C)sc3c2)cc1[N+](=O)[O-],-7.4%,35.5µM*,-7.3%,-8.6%,5.4%,-0.9%
CCN(C(=O)c1cccc(S(=O)(=O)N(C)C)c1)C12CC3CC(CC(C3)C1)C2,-4.7%[57.1 µM],17.6%,-4.8%[57.1 µM],-14.7%,10.2%,20.6µM*

# Source: PubChem (National Center for Advancing Translational Sciences (NCATS))
